Assay results reported in PubChem BioAssay (EPA / NIEHS).
Inconclusive results are not listed. The source made the active and inactive calls. How the source made its calls: active means hit-call score of the fitted dose curve at least 0.9, where 1 is the maximum; inconclusive means response in the unintended direction; inactive means score below 0.9.

Test system: Thyroperoxidase (TPO), gene 54314
Test: CCTE_Simmons_AUR_rTPO: CCTE's Amplex UltraRed Assay for Thyroperoxidase (TPO) Inhibition, Simmons Lab (AID 2283662);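 on AC50: potency for loss of signal meaning inhibition of peroxidase activity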
Procedure, shortened: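 Rat thyroid microsomal TPO + 25 uM AUR in 200 mM K phosphate; cpd 5 nM–87.5 uM [final], 8 conc, 0.5% DMSO; 300 uM H2O2 starts rxn; 37C dark 30 min; endpoint FI 544/590 nm; n=3.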

Structure (SMILES) | AC50 | outcome
N[C@@H](Cc1cc(I)c(Oc2ccc(O)c(I)c2)c(I)c1)C(=O)O | 2920 nM (active) | –
CCCOC(=O)c1ccc(C(=O)OCCC)nc1 | – | inactive
CSC(=O)c1cccc2nnsc12 | 303 nM (active) | –
O=C(c1ccc(O)cc1O)c1ccc(O)cc1O | 190 nM (active) | –
Oc1ccc(C(c2ccc(O)cc2)C(Cl)(Cl)Cl)cc1 | 4870 nM (active) | –
CCOC(=O)C(C)Oc1ccc(Oc2nc3ccc(Cl)cc3o2)cc1 (centres undefined) | 43600 nM (active) | –

Read-out: xenobiotic metabolism (CYP1A2), CYP1A2 (gene 1544)
Test: CLD_CYP1A2_6hr: CellzDirect (CLD) Gene Expression Assay for xenobiotic metabolism (CYP1A2) at 6 hours (AID 2283663);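 on AC50: potency is for induction meaning a rise in mRNA above DMSO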
Procedure, shortened: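 Primary human hepatocytes from two donor preparations, dosed daily with multiple concentrations in 0.2% DMSO and harvested at 6 h. CYP1A2 mRNA induction measured by chemiluminescent qNPA, gain of signal fitted against DMSO; cytotoxicity flagged morphologically.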

Structure (SMILES) | AC50 | outcome
CCC(O)=C1C(=O)CC(C(=O)O)CC1=O (centres undefined) | 1890 nM (active) | –
COC(=O)c1cccc(C)c1S(=O)(=O)NC(=O)Nc1nc(OCC(F)(F)F)nc(N(C)C)n1 | 5980 nM (active) | –
c1ccc2[nH]c(-c3cscn3)nc2c1 | 5820 nM (active) | –
CCOC(=O)[C@H](C)Oc1ccc(Oc2nc3ccc(Cl)cc3o2)cc1 | – | inactive
COc1c(Cl)ccc(Cl)c1C(=O)O | – | inactive
CCCCOC(=O)C(C)Oc1ccc(Oc2ccc(C(F)(F)F)cn2)cc1 (centres undefined) | – | inactive
COC(=O)c1ccccc1S(=O)(=O)NC(=O)Nc1nc(OC(F)F)cc(OC(F)F)n1 | – | inactive
CCCCCOC(=O)COc1cc(N2C(=O)C3=C(CCCC3)C2=O)c(F)cc1Cl | – | inactive
CCCOC(=O)c1ccc(C(=O)OCCC)nc1 | – | inactive
CSC(=O)c1cccc2nnsc12 | 33300 nM (active) | –
O=C(O)C1(C(=O)Nc2ccc(Cl)cc2Cl)CC1 | – | inactive
COc1nc(C)nc(NC(=O)NS(=O)(=O)c2ccccc2OCCCl)n1 | – | inactive
COC(=O)c1c(Cl)nn(C)c1S(=O)(=O)NC(=O)Nc1nc(OC)cc(OC)n1 | 2540 nM (active) | –
CCCN(CCC)C(=O)SCC | – | inactive
CCCCC(CC)CN1C(=O)C2C3C=CC(C3)C2C1=O (centres undefined) | – | inactive
CCCCOC(=O)[C@@H](C)Oc1ccc(Oc2ccc(C(F)(F)F)cn2)cc1 | – | inactive
OB(O)O | – | inactive
Oc1ccc(C(c2ccc(O)cc2)C(Cl)(Cl)Cl)cc1 | 266 nM (active) | –
CC(C)(C)[C@@H](O)[C@@H](Cc1ccc(Cl)cc1)n1cncn1 | – | inactive
COC(=O)CSc1cc(N=c2sc(=O)n3n2CCCC3)c(F)cc1Cl | – | inactive
CCOC(=O)C(C)Oc1ccc(Oc2nc3ccc(Cl)cc3o2)cc1 (centres undefined) | – | inactive
CCOC(=O)COc1cc(-n2ncc(C(F)(F)F)c(C)c2=O)c(F)cc1Cl | – | inactive
CCCOC(=O)NCCCN(C)C | – | inactive
